Experimental findings from ChEMBL document CHEMBL1961873, “Compounds: GSK PKIS; Assays: Nanosyn kinase panel” (2012) are described below.

The structures appear in SMILES notation.

For assay [1], the target named is Tyrosine-protein kinase SYK (Homo sapiens) (UniProt P43405). The settings on record: at 1 µM.
The target of assay [2] is T1, Tyrosine-protein kinase Tec (Homo sapiens) (UniProt P42680).
T1 sequence (whole entry): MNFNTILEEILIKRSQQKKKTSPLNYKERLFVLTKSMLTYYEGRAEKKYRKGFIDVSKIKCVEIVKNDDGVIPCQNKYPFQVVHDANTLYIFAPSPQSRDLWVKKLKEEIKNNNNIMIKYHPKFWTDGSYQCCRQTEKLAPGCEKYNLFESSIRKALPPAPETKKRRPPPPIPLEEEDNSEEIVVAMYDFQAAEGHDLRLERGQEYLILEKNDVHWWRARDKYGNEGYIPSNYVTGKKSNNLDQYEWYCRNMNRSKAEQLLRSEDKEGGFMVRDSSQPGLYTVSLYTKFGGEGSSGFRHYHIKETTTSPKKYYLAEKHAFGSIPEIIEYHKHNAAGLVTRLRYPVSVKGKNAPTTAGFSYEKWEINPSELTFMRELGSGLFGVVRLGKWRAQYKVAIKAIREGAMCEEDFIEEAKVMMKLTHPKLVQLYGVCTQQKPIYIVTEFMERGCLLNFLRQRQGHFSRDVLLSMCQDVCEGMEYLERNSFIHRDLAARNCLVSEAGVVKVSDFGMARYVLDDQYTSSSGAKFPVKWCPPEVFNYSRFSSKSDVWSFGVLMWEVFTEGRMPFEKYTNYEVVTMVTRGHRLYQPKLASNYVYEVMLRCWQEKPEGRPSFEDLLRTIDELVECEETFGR
The settings on record: at 0.1 µM.

Assay [3] addresses T1, Tyrosine-protein kinase Tec (Homo sapiens). The settings on record: at 1 µM.
Assay [4] has as its target Angiopoietin-1 receptor (Homo sapiens) (UniProt Q02763). The settings on record: at 0.1 µM.
For assay [5] the target is unchanged. The settings on record: at 1 µM.
The target of assay [6] is T2, Non-receptor tyrosine-protein kinase TNK1 (Homo sapiens) (UniProt Q13470).
T2 sequence (whole entry): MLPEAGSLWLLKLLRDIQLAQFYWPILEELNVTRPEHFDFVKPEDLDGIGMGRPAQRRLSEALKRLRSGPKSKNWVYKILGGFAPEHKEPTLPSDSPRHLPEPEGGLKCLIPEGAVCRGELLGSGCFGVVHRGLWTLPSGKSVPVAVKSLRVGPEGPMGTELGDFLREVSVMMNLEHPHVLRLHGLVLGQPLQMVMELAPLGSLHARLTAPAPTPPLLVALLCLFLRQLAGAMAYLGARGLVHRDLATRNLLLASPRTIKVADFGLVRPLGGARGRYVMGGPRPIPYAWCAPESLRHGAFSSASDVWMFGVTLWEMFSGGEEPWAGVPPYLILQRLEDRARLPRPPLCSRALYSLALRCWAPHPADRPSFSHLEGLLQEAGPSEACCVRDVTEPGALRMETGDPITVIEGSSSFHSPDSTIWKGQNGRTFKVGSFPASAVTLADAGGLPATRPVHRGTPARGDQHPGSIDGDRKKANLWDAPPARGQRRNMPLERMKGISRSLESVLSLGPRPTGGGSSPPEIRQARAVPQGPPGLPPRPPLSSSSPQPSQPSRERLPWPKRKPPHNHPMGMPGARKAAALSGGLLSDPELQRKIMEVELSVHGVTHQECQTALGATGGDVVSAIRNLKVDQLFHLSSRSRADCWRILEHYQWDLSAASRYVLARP
The settings on record: at 0.1 µM.

The target of assay [7] is T2, Non-receptor tyrosine-protein kinase TNK1 (Homo sapiens). The settings on record: at 1 µM.
The target in assay [8] is Activated CDC42 kinase 1 (Homo sapiens) (UniProt Q07912). The settings on record: at 0.1 µM.
Assay [9] has the same target. The settings on record: at 1 µM.
Assay [10] addresses High affinity nerve growth factor receptor (Homo sapiens) (UniProt P04629). The settings on record: at 0.1 µM.
Assay [11] shares this target. The settings on record: at 1 µM.
Assay [12] concerns the target BDNF/NT-3 growth factors receptor (Homo sapiens) (UniProt Q16620). The settings on record: at 0.1 µM.
Assay [13] shares this target. The settings on record: at 1 µM.
Assay [14] deals with NT-3 growth factor receptor (Homo sapiens) (UniProt Q16288). The settings on record: at 0.1 µM.
For assay [15] the target is unchanged. The settings on record: at 1 µM.
The target of assay [16] is T3, Tyrosine-protein kinase TXK (Homo sapiens) (UniProt P42681).
T3 sequence (whole entry): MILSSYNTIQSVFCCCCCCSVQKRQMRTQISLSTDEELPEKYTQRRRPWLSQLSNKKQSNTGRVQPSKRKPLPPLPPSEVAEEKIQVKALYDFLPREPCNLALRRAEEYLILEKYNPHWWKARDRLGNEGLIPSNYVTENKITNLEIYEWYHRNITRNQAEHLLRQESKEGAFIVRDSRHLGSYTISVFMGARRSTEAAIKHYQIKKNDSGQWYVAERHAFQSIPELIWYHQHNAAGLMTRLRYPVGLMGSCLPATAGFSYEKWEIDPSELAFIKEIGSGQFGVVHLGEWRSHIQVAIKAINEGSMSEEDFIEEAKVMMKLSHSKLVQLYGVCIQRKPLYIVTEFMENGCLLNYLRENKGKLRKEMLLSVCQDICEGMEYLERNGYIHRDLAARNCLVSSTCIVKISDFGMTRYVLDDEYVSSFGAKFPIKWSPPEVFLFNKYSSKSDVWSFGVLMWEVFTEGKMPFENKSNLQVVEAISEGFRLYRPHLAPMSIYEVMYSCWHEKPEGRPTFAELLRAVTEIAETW
The settings on record: at 0.1 µM.

Assay [17] has as its target T3, Tyrosine-protein kinase TXK (Homo sapiens). The settings on record: at 1 µM.
Assay [18] addresses Non-receptor tyrosine-protein kinase TYK2 (Homo sapiens) (UniProt P29597). The settings on record: at 0.1 µM.
The target in assay [19] is T4, Dual specificity protein kinase TTK (Homo sapiens) (UniProt P33981).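 Further: reported figures are mean TTK inhibition at 1 µM.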
T4 sequence (whole entry): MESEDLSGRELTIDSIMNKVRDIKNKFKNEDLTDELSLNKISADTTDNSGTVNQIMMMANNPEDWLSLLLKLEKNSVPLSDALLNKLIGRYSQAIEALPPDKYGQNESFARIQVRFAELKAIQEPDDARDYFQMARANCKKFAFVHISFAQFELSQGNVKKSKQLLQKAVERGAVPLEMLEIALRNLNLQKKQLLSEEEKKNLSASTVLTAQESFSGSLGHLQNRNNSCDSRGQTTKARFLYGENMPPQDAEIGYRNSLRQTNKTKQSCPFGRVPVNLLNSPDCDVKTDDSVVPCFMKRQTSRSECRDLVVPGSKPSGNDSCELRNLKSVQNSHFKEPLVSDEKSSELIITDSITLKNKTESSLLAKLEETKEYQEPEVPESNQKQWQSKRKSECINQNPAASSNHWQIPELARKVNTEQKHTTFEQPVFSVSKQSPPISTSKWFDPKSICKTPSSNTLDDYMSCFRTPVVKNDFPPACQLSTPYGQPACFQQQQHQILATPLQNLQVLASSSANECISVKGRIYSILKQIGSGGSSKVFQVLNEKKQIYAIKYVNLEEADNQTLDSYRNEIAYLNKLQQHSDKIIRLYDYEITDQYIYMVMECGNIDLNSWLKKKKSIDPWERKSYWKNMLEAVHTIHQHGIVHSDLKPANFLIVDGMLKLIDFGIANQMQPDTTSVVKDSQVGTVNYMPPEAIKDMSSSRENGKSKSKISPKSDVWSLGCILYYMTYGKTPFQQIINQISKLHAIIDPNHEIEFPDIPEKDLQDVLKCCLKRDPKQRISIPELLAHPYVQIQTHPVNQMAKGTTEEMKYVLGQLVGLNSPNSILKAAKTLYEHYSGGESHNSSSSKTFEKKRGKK
The settings on record: at 1 µM.

For assay [20], the target named is T5, Aurora kinase A (Homo sapiens) (UniProt O14965).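 Further: each reported value is a mean percent inhibition of Aurora-A.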
T5 sequence (whole entry): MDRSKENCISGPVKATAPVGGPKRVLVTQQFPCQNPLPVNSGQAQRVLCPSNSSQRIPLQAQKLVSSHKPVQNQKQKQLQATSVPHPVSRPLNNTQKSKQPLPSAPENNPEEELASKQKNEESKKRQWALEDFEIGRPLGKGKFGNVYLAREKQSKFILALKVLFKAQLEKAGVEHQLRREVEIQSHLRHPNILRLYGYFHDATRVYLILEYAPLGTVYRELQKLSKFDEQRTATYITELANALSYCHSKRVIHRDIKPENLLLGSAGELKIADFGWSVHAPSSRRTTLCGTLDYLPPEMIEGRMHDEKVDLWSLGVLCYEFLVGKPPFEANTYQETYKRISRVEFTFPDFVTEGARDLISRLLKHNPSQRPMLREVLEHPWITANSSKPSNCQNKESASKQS
The settings on record: at 0.1 µM.

Chain of NT-3 growth factor receptor (Homo sapiens) (Q16288 32-839 limits assumed): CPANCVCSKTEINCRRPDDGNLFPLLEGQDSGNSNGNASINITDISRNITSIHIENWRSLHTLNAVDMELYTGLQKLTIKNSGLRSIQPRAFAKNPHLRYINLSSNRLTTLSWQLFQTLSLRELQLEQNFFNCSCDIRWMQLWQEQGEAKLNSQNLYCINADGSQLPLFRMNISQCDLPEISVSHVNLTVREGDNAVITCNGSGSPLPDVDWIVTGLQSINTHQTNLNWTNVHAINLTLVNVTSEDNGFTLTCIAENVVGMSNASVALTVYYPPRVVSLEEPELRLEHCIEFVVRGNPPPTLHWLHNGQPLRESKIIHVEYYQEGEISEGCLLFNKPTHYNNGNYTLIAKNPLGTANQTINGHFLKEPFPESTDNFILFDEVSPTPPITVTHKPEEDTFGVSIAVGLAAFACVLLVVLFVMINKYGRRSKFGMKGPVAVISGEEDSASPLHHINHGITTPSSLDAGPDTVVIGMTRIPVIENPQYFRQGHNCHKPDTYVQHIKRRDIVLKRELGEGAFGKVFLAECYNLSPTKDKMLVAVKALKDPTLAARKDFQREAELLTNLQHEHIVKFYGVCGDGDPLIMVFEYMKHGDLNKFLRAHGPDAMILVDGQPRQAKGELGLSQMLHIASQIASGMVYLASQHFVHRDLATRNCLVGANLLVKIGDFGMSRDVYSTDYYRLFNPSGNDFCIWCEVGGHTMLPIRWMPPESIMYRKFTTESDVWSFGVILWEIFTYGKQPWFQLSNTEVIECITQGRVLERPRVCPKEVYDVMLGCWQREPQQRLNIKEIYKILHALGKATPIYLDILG
Chain of Angiopoietin-1 receptor (Homo sapiens) (Q02763 whole entry): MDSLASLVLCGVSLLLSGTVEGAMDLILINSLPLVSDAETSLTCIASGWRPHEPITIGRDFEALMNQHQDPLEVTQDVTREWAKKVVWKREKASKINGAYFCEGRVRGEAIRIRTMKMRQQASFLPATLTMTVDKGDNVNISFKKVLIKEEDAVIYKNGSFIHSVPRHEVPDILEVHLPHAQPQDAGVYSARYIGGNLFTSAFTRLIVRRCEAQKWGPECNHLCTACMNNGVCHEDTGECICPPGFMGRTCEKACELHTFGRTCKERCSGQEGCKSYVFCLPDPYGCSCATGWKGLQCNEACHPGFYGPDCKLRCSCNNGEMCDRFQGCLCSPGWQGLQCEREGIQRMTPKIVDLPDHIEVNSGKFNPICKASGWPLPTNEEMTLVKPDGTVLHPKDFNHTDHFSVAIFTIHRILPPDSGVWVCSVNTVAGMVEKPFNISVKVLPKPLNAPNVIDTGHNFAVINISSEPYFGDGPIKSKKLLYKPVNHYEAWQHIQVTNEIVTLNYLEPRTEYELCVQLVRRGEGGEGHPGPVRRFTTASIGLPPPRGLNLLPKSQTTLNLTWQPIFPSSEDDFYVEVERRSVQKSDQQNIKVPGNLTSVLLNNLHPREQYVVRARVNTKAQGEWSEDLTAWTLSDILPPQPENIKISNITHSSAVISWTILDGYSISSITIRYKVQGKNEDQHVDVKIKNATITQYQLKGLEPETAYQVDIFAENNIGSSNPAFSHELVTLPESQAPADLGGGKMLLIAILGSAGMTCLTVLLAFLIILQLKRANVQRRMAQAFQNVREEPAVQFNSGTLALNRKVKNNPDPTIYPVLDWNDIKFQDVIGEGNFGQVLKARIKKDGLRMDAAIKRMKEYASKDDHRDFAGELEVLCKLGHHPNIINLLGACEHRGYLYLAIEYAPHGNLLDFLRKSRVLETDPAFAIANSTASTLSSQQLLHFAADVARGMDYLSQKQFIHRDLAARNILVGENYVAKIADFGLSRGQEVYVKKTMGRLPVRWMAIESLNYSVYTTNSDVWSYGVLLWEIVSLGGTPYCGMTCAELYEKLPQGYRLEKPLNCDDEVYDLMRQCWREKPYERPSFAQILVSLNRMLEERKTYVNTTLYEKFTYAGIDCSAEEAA
Chain of BDNF/NT-3 growth factors receptor (Homo sapiens) (Q16620 32-822 limits assumed): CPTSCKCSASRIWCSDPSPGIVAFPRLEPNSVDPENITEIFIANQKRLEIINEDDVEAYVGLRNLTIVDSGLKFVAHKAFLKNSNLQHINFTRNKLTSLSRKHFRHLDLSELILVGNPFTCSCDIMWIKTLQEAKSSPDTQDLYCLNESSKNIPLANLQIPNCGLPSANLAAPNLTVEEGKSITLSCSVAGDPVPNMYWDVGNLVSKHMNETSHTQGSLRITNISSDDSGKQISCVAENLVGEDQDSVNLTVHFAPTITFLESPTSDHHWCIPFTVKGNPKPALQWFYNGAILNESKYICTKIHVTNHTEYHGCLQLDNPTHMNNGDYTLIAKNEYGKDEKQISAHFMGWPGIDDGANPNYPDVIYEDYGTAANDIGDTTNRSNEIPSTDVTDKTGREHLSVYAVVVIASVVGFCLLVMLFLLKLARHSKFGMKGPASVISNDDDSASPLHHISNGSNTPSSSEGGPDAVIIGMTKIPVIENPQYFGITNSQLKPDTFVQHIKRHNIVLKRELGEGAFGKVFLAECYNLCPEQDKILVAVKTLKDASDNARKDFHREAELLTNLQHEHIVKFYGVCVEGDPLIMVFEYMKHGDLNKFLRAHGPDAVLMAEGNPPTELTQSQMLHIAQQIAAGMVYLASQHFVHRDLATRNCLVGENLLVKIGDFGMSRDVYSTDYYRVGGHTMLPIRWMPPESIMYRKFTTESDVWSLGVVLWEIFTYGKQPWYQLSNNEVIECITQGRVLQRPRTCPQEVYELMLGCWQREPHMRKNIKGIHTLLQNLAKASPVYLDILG
Chain of Non-receptor tyrosine-protein kinase TYK2 (Homo sapiens) (P29597 whole entry): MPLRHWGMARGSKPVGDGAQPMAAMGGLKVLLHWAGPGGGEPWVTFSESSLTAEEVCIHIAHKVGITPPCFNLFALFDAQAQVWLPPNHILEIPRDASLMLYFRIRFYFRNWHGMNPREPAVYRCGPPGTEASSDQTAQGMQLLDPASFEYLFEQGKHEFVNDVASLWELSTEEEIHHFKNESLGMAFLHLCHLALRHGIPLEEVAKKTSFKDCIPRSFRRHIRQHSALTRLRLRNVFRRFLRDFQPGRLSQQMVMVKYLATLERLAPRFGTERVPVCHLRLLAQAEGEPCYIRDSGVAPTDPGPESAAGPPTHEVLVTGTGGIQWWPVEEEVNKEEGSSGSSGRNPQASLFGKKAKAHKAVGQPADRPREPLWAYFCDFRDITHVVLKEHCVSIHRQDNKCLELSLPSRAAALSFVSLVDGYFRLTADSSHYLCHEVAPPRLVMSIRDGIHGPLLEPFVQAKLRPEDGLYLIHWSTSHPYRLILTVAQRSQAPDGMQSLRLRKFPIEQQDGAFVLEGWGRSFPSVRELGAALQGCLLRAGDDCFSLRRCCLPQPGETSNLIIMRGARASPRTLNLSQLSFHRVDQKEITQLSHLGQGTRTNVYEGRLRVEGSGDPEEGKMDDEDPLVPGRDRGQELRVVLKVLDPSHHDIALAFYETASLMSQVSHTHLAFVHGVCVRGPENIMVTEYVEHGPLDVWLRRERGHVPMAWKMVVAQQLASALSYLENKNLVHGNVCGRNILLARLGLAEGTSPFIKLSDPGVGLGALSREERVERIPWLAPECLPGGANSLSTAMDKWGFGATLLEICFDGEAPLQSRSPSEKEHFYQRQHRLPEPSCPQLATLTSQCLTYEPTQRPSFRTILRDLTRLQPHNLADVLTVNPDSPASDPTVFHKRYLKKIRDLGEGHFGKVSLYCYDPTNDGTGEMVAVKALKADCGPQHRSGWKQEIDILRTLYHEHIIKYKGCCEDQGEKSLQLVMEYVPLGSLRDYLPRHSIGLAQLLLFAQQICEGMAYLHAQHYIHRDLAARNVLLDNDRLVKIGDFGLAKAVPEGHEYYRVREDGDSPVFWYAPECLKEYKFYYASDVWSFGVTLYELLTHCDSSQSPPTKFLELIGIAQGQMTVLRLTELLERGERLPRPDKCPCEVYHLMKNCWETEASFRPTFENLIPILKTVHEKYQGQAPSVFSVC
Chain of High affinity nerve growth factor receptor (Homo sapiens) (P04629 33-796 limits assumed): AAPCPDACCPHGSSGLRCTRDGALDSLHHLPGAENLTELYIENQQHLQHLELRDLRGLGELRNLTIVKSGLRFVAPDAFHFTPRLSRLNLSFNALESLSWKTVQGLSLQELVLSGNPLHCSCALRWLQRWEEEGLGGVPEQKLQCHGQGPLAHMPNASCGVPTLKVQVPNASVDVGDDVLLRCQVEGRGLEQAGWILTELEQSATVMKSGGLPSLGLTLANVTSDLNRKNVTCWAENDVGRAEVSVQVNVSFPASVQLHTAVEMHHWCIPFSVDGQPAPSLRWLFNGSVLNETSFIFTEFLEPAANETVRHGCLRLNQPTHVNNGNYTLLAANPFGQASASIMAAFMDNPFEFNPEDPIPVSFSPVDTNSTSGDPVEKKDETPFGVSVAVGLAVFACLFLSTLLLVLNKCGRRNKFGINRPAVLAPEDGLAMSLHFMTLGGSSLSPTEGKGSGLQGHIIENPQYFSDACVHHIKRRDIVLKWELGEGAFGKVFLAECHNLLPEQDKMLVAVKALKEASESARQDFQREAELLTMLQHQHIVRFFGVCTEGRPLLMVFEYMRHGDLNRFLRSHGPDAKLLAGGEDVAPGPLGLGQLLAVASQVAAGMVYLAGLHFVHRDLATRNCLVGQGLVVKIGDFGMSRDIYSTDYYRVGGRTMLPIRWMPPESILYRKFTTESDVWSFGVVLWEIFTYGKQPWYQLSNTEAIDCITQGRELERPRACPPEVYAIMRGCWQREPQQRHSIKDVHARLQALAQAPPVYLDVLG

One may read the inhibition as the change of the read-out against control, counted positive when it falls. For the compound `COC(=O)Nc1nc2cc(Oc3cccc(NC(=O)Nc4cc(C(F)(F)F)ccc4F)c3)ccc2[nH]1`, the inhibition was -0.22% in [1]; 1.48% in assay [2]; 2.64% in assay [3]; 1.09% in assay [4]; 5.44% in assay [5]; -0.45% in [6]. For the same compound, the inhibition is -3.58% in [7]; -0.5% in assay [8]; -1.08% in assay [9]; -2.72% in assay [10]; -0.96% in assay [11]; -0.54% in assay [12]. Further, the inhibition is 2.43% in assay [13]; -0.83% in assay [14]; 5.81% in assay [15]; 2.14% in assay [16]; 2.8% in assay [17]; 1.53% in [18]. Moreover, the inhibition in assay [19] was 0.75%; in [20], 1.04%.

For the compound `Nc1ncnc2occ(-c3ccc(NC(=O)Nc4cc(C(F)(F)F)cc(C(F)(F)F)c4)cc3)c12`, the inhibition in [1] is -6.95%; in assay [2], 3.65%; in assay [3] it was 6.33%; in [4] it was 29.1%; in assay [5], 77.5%; in assay [6] it was 4.85%. Also, the inhibition is 33.8% in [7]; 1.04% in assay [8]; 1.13% in assay [9]; 37.1% in assay [10]; 94.1% in [11]; 42.3% in assay [12]. In addition, the inhibition is 86.4% in assay [13]; 39% in [14]; 87.4% in [15]; 1.73% in [16]; 4.45% in [17]; -8.39% in assay [18]. Besides, the inhibition in assay [19] amounted to 3.75%; in assay [20] it was 2.66%.

On to `COc1cc2ncn(-c3cc(O[C@@H](C)c4ccccc4Cl)c(C(N)=O)s3)c2cc1OC`, for which the inhibition in assay [1] was -4.6%; in assay [2], 1.7%; in [3] it was 7.65%; in [4], 4.95%; in assay [5], 24.2%; in assay [6], 33.8%. The inhibition is 79.5% in assay [7]; 3.06% in [8]; 6.07% in assay [9]; 1.91% in assay [10]; 6.09% in assay [11]; 5.59% in [12]. The inhibition in assay [13] is 18.6%; in assay [14], 6.76%; in assay [15] it was 32.5%; in [16] it was -1.39%; in assay [17] it was 5.82%; in assay [18], -2.87%. For the same compound, the inhibition in [19] came out at 9.98%; in assay [20], 4.95%.
